Records with an inconclusive call do not appear. Active and inactive are the calls of the source. The call rests on the fitted dose curve; in most records, active means well fitted cell-killing curve with a large enough effect in the repeat runs; inconclusive means weak or mixed curves, or effect the other way; inactive means flat fitted curve, though single readings scatter.
assay: cAMP Responsive Elements (CRE) small molecule agonists, cell-based qHTS assay: qHTS cell viability counter screen (AID 2060914); settings: CRE-bla HEK293T viability, CellTiter-Glo luminescence, 5 h; series mostly up to 92.4 µM; activity change, negative = cytotoxicity: at the top concentration; further: nearly all actives have a fitted effect of over 50% in size
Outline: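 Luminescence read-out (CellTiter-Glo, 30 min RT) of ATP-based viability in CRE-bla HEK 293T cells, run in the same wells as the β-lactamase reporter assay after 3 h compound treatment at 37 °C.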
On the % scale 0 is the no-effect control and ±100 the full control effect; potency means the concentration at half of the fitted maximal effect.

Row | SMILES | activity change, negative = cytotoxicity | Potency
1 | Nc1cccnc1N | -0.0798% (inactive) | 
2 | CCOC(=O)/C=C/c1ccccc1 | 0.55% (inactive) | 
3 | C=C[C@](C)(O)CC[C@@H]1[C@@]2(C)CCCC(C)(C)[C@@H]2CC[C@@]1(C)O | -23.8% (inactive) | 
4 | C[C@H]1C[C@H]2[C@@H]3CCC4=CC(=O)C=C[C@]4(C)[C@H]3C(=O)C[C@]2(C)[C@@]1(O)C(=O)CO | 1.9% [at 42.5 µM] (inactive) | 
5 | COc1c(C)c2c(c(O)c1C/C=C(\C)CCC(=O)OCCN1CCOCC1)C(=O)OC2 | -21.1% [at 42.5 µM] (inactive) | 
6 | CCCCCC1C(=O)CCC1CC(=O)OC (configuration not stated) |  | inactive
7 | CC(CC(C)(C)C)CC(C)(C)CC(C)(C)C (configuration not stated) | 15.8% [at 42.5 µM] (inactive) | 
8 | CCn1cc(C(=O)O)c(=O)c2cc(F)c(N3CCN(C)CC3)cc21 | 12% [at 18.9 µM] (inactive) | 
9 | Cc1cc(O)c(C(C)(C)C)cc1Sc1cc(C(C)(C)C)c(O)cc1C |  | 38.5 µM (active)
10 | CC(C)=NNC(N)=S | -2.28% (inactive) | 
11 | CC(C)(C)c1ccc(OCC2CO2)cc1 (configuration not stated) | 1.08% (inactive) | 
12 | Cc1ccc2c(c1)c1c3n2CCNC3CCC1 (configuration not stated) | 3.39% [at 42.5 µM] (inactive) | 
13 | CCCC1O[C@@H]2C[C@H]3[C@@H]4CCC5=CC(=O)C=C[C@]5(C)[C@H]4[C@@H](O)C[C@]3(C)[C@]2(C(=O)CO)O1 (some centres not stated) |  | inactive
14 | CCCCC(C)C(=O)O (configuration not stated) | 3.31% (inactive) | 
15 | CCCCC(CC)COC(=O)CS (configuration not stated) |  | inactive
16 | CCOC(=O)C1=NN(c2ccccc2)C(=O)C1 | 0.987% (inactive) | 
17 | CCc1ccc(C(c2ccc(CC)cc2)C(Cl)Cl)cc1 |  | inactive
